# According to the supplement of paper PMC8728848:
# This is one part of a sample in which the strongest signals are shown more often than they occur.
# Legend:
# Experiment in all cases: glycan array binding signal (z-score within array); higher = stronger binding
# Details in all cases: glycan notation: IUPAC condensed, linker removed
# [1] = molecular target: Fuc(a1-2)Gal(b1-3)GalNAc(a1-3)[Fuc(a1-2)]Gal(b1-4)GlcNAc
# Summary of the method: (§1)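 Columns mapping to the same glycan were averaged after glycan names were converted to IUPAC-condensed notation. The data come from 3228 arrays in the Consortium for Functional Glycomics database, limited to those with an available protein sequence. Binding is reported as a within-array Z-score averaged across arrays of one protein sequence and across linkers.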
# [2] = molecular target: Fuc(a1-2)Gal(b1-4)GlcNAc(b1-2)Man(a1-3)[Fuc(a1-2)Gal(b1-4)GlcNAc(b1-2)Man(a1-6)]Man(b1-4)GlcNAc(b1-4)[Fuc(a1-6)]GlcNAc
# Summary of the method: as §1
# [3] = molecular target: Fuc(a1-2)Gal(b1-4)[Fuc(a1-3)]GlcNAc(b1-2)Man(a1-3)[Fuc(a1-2)Gal(b1-4)[Fuc(a1-3)]GlcNAc(b1-2)Man(a1-6)]Man(b1-4)GlcNAc(b1-4)[Fuc(a1-6)]GlcNAc
# Summary of the method: as §1
# [4] = molecular target: Fuc(a1-2)Gal(b1-4)[Fuc(a1-3)]GlcNAc(b1-3)Gal(b1-4)[Fuc(a1-3)]GlcNAc
# Summary of the method: as §1
# [5] = molecular target: Fuc(a1-2)Gal(b1-4)[Fuc(a1-3)]GlcNAc(b1-3)Gal(b1-4)[Fuc(a1-3)]GlcNAc(b1-3)Gal(b1-4)[Fuc(a1-3)]GlcNAc
# Summary of the method: as §1
# [6] = molecular target: Fuc(a1-2)Gal(b1-4)[Fuc(a1-3)]GlcNAc(b1-3)[Neu5Ac(a2-6)Gal(b1-4)GlcNAc(b1-6)]Gal(b1-4)Glc
# Summary of the method: as §1
# [7] = molecular target: Fuc(a1-2)[Gal(a1-3)]Gal
# Summary of the method: as §1
# [8] = molecular target: Fuc(a1-2)[Gal(a1-3)]Gal(b1-3)GlcNAc
# Summary of the method: as §1
# [9] = molecular target: Fuc(a1-2)[Gal(a1-3)]Gal(b1-3)GlcNAc(b1-3)GalNAc
# Summary of the method: as §1
# [10] = molecular target: Fuc(a1-2)[Gal(a1-3)]Gal(b1-4)[Fuc(a1-3)]GlcNAc(b1-3)GalNAc
# Summary of the method: as §1
# [11] = molecular target: Fuc(a1-2)[GalNAc(a1-3)]Gal(b1-3)GalNAc(a1-3)[Fuc(a1-2)]Gal(b1-4)GlcNAc
# Summary of the method: as §1
# [12] = molecular target: Fuc(a1-2)[GalNAc(a1-3)]Gal(b1-3)GlcNAc
# Summary of the method: as §1
# [13] = molecular target: Fuc(a1-2)[GalNAc(a1-3)]Gal(b1-4)GlcNAc(b1-3)Gal(b1-4)GlcNAc(b1-3)Gal(b1-4)GlcNAc
# Summary of the method: as §1
# [14] = molecular target: Fuc(a1-2)[GalNAc(a1-3)]Gal(b1-4)GlcNAc(b1-3)[Fuc(a1-2)[GalNAc(a1-3)]Gal(b1-4)GlcNAc(b1-6)]GalNAc
# Summary of the method: as §1
# [15] = molecular target: Fuc(a1-3)[Gal(b1-4)]GlcNAc(b1-3)Gal(b1-3)[Fuc(a1-4)]GlcNAc
# Summary of the method: as §1
# [16] = molecular target: Fuc(a1-3)[Gal(b1-4)]GlcNAc(b1-3)Gal(b1-4)[Fuc(a1-3)]GlcNAc
# Summary of the method: as §1
# [17] = molecular target: Fuc(a1-3)[Gal(b1-4)]GlcNAc(b1-3)Gal(b1-4)[Fuc(a1-3)]GlcNAc(b1-3)Gal(b1-4)[Fuc(a1-3)]GlcNAc
# Summary of the method: as §1
# [18] = molecular target: Fuc(a1-3)[Gal3S(b1-4)]GlcNAc6S
# Summary of the method: as §1
# [19] = molecular target: Fuc(a1-3)[GalNAc(b1-4)]GlcNAc6S
# Summary of the method: as §1
# [20] = molecular target: Gal(a1-3)Gal(b1-4)Glc
# Summary of the method: as §1
# [21] = molecular target: Gal(a1-3)Gal(b1-4)[Fuc(a1-3)]GlcNAc(b1-2)Man(a1-3)[Gal(a1-3)Gal(b1-4)[Fuc(a1-3)]GlcNAc(b1-2)Man(a1-6)]Man(b1-4)GlcNAc(b1-4)GlcNAc
# Summary of the method: as §1
# [22] = molecular target: Gal(a1-4)Gal(b1-3)GlcNAc(b1-2)Man(a1-3)[Gal(a1-4)Gal(b1-3)GlcNAc(b1-2)Man(a1-6)]Man(b1-4)GlcNAc(b1-4)GlcNAc
# Summary of the method: as §1
# [23] = molecular target: Gal(b1-3)GlcNAc(b1-3)Gal(b1-3)GlcNAc
# Summary of the method: as §1
# [24] = molecular target: Gal(b1-3)[Fuc(a1-4)]GlcNAc(b1-3)Gal(b1-3)[Fuc(a1-4)]GlcNAc
# Summary of the method: as §1
# [25] = molecular target: Gal(b1-4)GlcNAc(b1-2)[Gal(b1-4)GlcNAc(b1-6)]Man(a1-6)[GlcNAc(b1-4)][Gal(b1-4)GlcNAc(b1-2)Man(a1-3)]Man(b1-4)GlcNAc(b1-4)GlcNAc
# Summary of the method: as §1
# [26] = molecular target: Gal(b1-4)GlcNAc(b1-3)Gal(b1-4)GlcNAc(b1-2)[Gal(b1-4)GlcNAc(b1-3)Gal(b1-4)GlcNAc(b1-6)]Man(a1-6)[Gal(b1-4)GlcNAc(b1-3)Gal(b1-4)GlcNAc(b1-2)Man(a1-3)]Man(b1-4)GlcNAc(b1-4)GlcNAc
# Summary of the method: as §1
# [27] = molecular target: Gal(b1-4)GlcNAc(b1-3)Gal(b1-4)GlcNAc(b1-3)Gal(b1-4)GlcNAc(b1-2)Man(a1-3)[Gal(b1-4)GlcNAc(b1-3)Gal(b1-4)GlcNAc(b1-3)Gal(b1-4)GlcNAc(b1-2)Man(a1-6)]Man(b1-4)GlcNAc(b1-4)[Fuc(a1-6)]GlcNAc
# Summary of the method: as §1
binder,measurement,setting,value
"DC-Sign (Homo sapiens), Q9NNX6 (protein) MSDSKEPRLQQLGLLEEEQLRGLGFRQTRGYKSLAGCLGHGPLVLQLLSFTLLAGLLVQVSKVPSSISQEQSRQDAIYQNLTQLKAAVGELSEKSKLQEIYQELTQLKAAVGELPEKSKLQEIYQELTRLKAAVGELPEKSKLQEIYQELTWLKAAVGELPEKSKMQEIYQELTRLKAAVGELPEKSKQQEIYQELTRLKAAVGELPEKSKQQEIYQELTRLKAAVGELPEKSKQQEIYQELTQLKAAVERLCHPCPWEWTFFQGNCYFMSNSQRNWHDSITACKEVGAQLVVIKSAEEQNFLQLQSSRSNRFTWMGLSDLNQEGTWQWVDGSPLLPSFKQYWNRGEPNNVGEEDCAEFSGNGWNDDKCNLAKFWICKKSAASCSRDEEQFLSPAPATPNPPPA",glycan array binding signal (z-score),[1],-0.14
same,glycan array binding signal (z-score),[2],-0.182
same,glycan array binding signal (z-score),[3],9.49
same,glycan array binding signal (z-score),[4],12.6
same,glycan array binding signal (z-score),[5],6.53
same,glycan array binding signal (z-score),[6],-0.045
same,glycan array binding signal (z-score),[7],0.684
same,glycan array binding signal (z-score),[8],-0.126
same,glycan array binding signal (z-score),[9],-0.189
same,glycan array binding signal (z-score),[10],-0.164
same,glycan array binding signal (z-score),[11],-0.193
same,glycan array binding signal (z-score),[12],-0.122
same,glycan array binding signal (z-score),[13],-0.15
same,glycan array binding signal (z-score),[14],-0.189
same,glycan array binding signal (z-score),[15],5.28
same,glycan array binding signal (z-score),[16],2.48
same,glycan array binding signal (z-score),[17],8.36
same,glycan array binding signal (z-score),[18],-0.13
same,glycan array binding signal (z-score),[19],1.43
same,glycan array binding signal (z-score),[20],-0.198
same,glycan array binding signal (z-score),[21],-0.165
same,glycan array binding signal (z-score),[22],-0.131
same,glycan array binding signal (z-score),[23],-0.156
same,glycan array binding signal (z-score),[24],2.51
same,glycan array binding signal (z-score),[25],-0.187
same,glycan array binding signal (z-score),[26],0.026
same,glycan array binding signal (z-score),[27],-0.137
